Each structure is given as a SMILES string. Values joined by “and” are separate entries in the source; they are usually repeats but may differ in a detail not shown here. Equal entries are not always repeated. The panel holds about 83,000 compounds, 20% with a hit somewhere; the sample as a whole holds those more often.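 Cell lines were cultured in 96-well plates, exposed to a single compound concentration, and assessed for percent growth 48 hours later.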 Values without a mark were called inactive. Active and inactive are the calls of the source. The calls were made as follows: active = growth percent below 10; inactive = the rest.

In this test the test system is MDA-MB-468 breast. Description: NCI-60 one-dose screen, 48 h (100 = growth as untreated, 0 = no growth, -100 = all killed). Conditions: 10 µM unless noted.
For the compound `CC1=C(O)C(=O)C(C(C#N)(C#N)C(C#N)C#N)C1` (stereo not given), the growth is 102%.
With `CCCCCCCCCCCCCC`, the growth was 110%.
The figure for `Cc1ccc(NC(=O)c2sc3nc(C)c(C(O)c4ccccc4)cc3c2N)cc1` (stereo not given) is 18.6%; for `COc1c(Cl)cc(Cl)c2ccc(C=C3C(=O)NC(=S)NC3=O)nc12` it is 108%.
The figure for `Cc1c(Cl)cccc1NC(=O)CCCl` is 108%; for `O=S(=O)(Nc1cccc2ccccc12)c1ccc(-c2cnc(C3CC3)o2)cc1` it is 0.881% (active).
Take `CNC1CCc2c(sc(NC(=O)c3ccc(C(C)(C)C)cc3)c2C(N)=O)C1` (stereo not given): the growth was -37.2% (active).
The figure for `c1ccc(OCC[P+](c2ccccc2)(c2ccccc2)c2ccccc2)cc1` is -18.1% (active).
Under `C/C(=N/N=C(N)N)c1ccc(Cl)cc1` stands 95.7%.
The figure for `COc1ccc(/C=C/C(=O)O)cc1OC` is 99.5% and 102%; for `COc1cc(OC)c(/C=C/C(=O)c2c(N)cc(OC)cc2OC)c(OC)c1` it is -17.1% (active).
Take `Cc1n[nH]c(C)c1-c1c(C)n[nH]c1C`: the growth was -0.751% (active).
Take `CC(SC(C)C(=O)N/N=C/c1cccc(Cl)c1)C(=O)N/N=C\c1cccc(Cl)c1` (stereo not given): the growth was 97.4%.
Turning to `O=S(=O)(NCCNc1nccc(-n2cnc3ccccc32)n1)c1ccc(Cl)cc1`, the growth is 101%.
As for `Nc1c(C(=O)Nc2ccccc2Cl)sc2nc3c(cc12)C(=O)CCC3`, the growth was 24.9%.
Turning to `CCCCCCCCCCCCCCCCSC(=NCC)NCC`, the growth is -37.3% (active).
As for `C=C(c1ccc(C(=O)O)c(F)c1)c1cc2c(cc1C)C(C)(C)C=CC2(C)C`, the growth was 93.8%.
Under `COCCn1cc(-c2csc(-c3cn(C)c4ccc(F)cc34)n2)c2cccnc21` stands 21.3%; under `COC(=O)/C=C1\S/C(=N\NC(=O)c2cc3ccc2/C=C\c2ccc(cc2)/C=C\3)N(c2ccccc2)C1=O`, -0.388% (active).
Under `Cn1c(=O)c2[nH]c(CCCCC(=O)O)nc2n(C)c1=O` stands 121%.
Turning to `O=C(Nc1cccc2[nH]c(C(F)(F)F)nc12)c1cc(Cl)ccc1Cl`, the growth is 15.1%.
The figure for `CN(C)c1ccc(/C=C/c2ccnc3ccccc23)cc1N` is 5.88% (active).
Under `CC(=O)Oc1c(C)c(C)c2c(c1C)CCC(C)(CC(=O)OCCCCCCCCCCC[P+](c1ccccc1)(c1ccccc1)c1ccccc1)O2` (stereo not given) stands -55.7% (active).
Turning to `Cc1ccc(-n2cc(-c3ccccc3)c3c2N=NN2CCN=C32)cc1`, the growth is 103%.
For `CCCCC(N)(C(=O)O)C1CCCC1` (stereo not given), the growth was 107%.
Under `Cc1nc(N=C(N)N)nc2ccc3ccccc3c12` stands -55.8% (active); under `CNC(=O)c1cc(Oc2ccc3nc(Nc4ccc(Cl)c(C(F)(F)F)c4)ccc3c2)ccn1`, 45.3%.
`Cc1ccc2oc(=O)cc(-c3nc4ccc([N+](=O)[O-])cc4[nH]3)c2c1`: the growth was 29%.
As to `Nc1c(C(=O)c2ccc(Br)cc2)sc2nc3c(cc12)CCCC3`, the growth was 79.1%.
The figure for `O=C(/C=C/Nc1ccc(S(=O)(=O)Nc2ncccn2)cc1)c1ccc(N=Cc2c(O)[nH]c3ccccc23)cc1` is 109%; for `Clc1ccc(Sc2cnc(-c3ccccc3)o2)cc1` it is 111%; for `COc1cccc2cc(N(C)c3ncnc4ccccc34)ccc12` it is -7.56% (active).
In the case of `C/C(Cc1ccc(Cl)cc1)=C(/c1ccc(Cl)cc1)c1ccc(OCCN2CCCC2)cc1`, the growth was 66.1%.
Under `CCOC(=O)C1=C(C)N2C(=NC3=C(CCCC/C3=C\c3ccccc3)C2c2ccccc2)S1` (stereo not given) stands 103%.
The figure for `CO[C@H]1CC[C@@]2(C)C(=CC[C@H]3[C@@H]4C[C@H](O)C[C@@]4(C)CC[C@@H]32)C1` is -12.8% (active).
The figure for `C[C@@H]1CC[C@@]2(OC1)O[C@H]1C[C@H]3[C@@H]4CC=C5C[C@@H](O[C@@H]6O[C@H](CO)[C@@H](O[C@@H]7O[C@@H](CO)[C@H](O)[C@H]7O)[C@H](O)[C@H]6O[C@@H]6O[C@@H](C)[C@H](O)[C@@H](O)[C@H]6O)CC[C@]5(C)[C@H]4CC[C@]3(C)[C@H]1[C@@H]2C` is -40.3% (active).
In the case of `CC(=O)[C@@H]1CC[C@]2(C(N)=O)CC[C@]3(C)[C@H](CC[C@@H]4[C@@]5(C)CCCNC(C)(C)[C@@H]5CC[C@]43C)[C@@H]12`, the growth was 82.2%.
Turning to `CC(CN(C)C)Oc1ccccc1NC1=C(Cl)C(=O)C(Nc2ccccc2OC(C)CN(C)C)=C(Cl)C1=O` (stereo not given), the growth was -64.2% (active).
The figure for `COc1ccc(/C=C/c2nc(Nc3ccc(S(=O)(=O)Nc4nc(C)cc(C)n4)cc3)c3ccccc3n2)cc1` is 24%; for `CCCCOc1nc2ccc(C)cc2cc1/C=C/C(=O)/C=C(O)/C=C/c1cc2cc(C)ccc2nc1OCCCC` it is 104%.

Source of the values: PubChem BioAssay (NCI).
